High-throughput results: PubChem, Broad Institute
aSyn UTR act: Activators working through SNCA 5'UTR binding (MLPCN). activity score, % (tested at 7.5 µM), hits read low. alpha-synuclein 5'UTR reporter, activators screen. actives 7.1% (n = 300,000); in the data active = activity score below about -60%
Each line names hits and unclear results; the compound was inactive in the other large screens. A selection follows.

C=CCSc1cc(C)nc2c(-c3ccccc3)cnn12	aSyn UTR act -74
COc1ccc2nc(NC(=O)Cc3cccs3)sc2c1	aSyn UTR act -131.8
CCOc1ccc2oc(C(=O)NC(C)(C)CC)c(C)c2c1	aSyn UTR act -118
Cc1c(C(=O)NNC(=S)Nc2cccc(Cl)c2)nnn1-c1ccccc1	aSyn UTR act -69
CCC(=O)Nc1ccc(NC(=O)c2cc3ccccc3o2)c(OC)c1	aSyn UTR act -134
CCOc1ccc(OCc2cccc(C(=O)N3CCCCCC3)c2)cc1	none
C/C(CC(=O)Nc1ccc(OCc2ccccc2)cc1)=N\NC(=O)C(=O)Nc1ccc(C)c(Cl)c1	aSyn UTR act -69
Cc1cc(/C=C(\C#N)C(=O)Nc2ccccc2)c(C)n1-c1cccnc1	aSyn UTR act -143
CC(C)Cc1nnc(NC(=O)Nc2ccccc2)s1	aSyn UTR act -115
Cc1ccc(NC(=O)c2ccc3snnc3c2)cc1C	aSyn UTR act -165
COc1ccccc1NC(=O)C(=O)/C=C(\O)c1ccccc1	aSyn UTR act -130.7
CC(/C=C/c1ccccc1F)=N\NC(=O)c1cccc(F)c1	aSyn UTR act -139
CS(=O)(=O)c1ccc2sc(NC(=O)c3cc4ccccc4o3)nc2c1	aSyn UTR act -96
O=S(=O)(c1ccc(-c2nnc(SCc3nnc(-c4ccccc4)o3)o2)cc1)N1CCCC1	aSyn UTR act -117.1
CC(O)CNCCCCOc1ccc(OCc2ccccc2)cc1 (stereo not drawn)	aSyn UTR act -93
CN(C)c1ccc(N=Nc2cccc3ccoc23)cc1	aSyn UTR act -136.0
Cc1cc(NC(=O)c2noc3c2CCCC3)no1	aSyn UTR act -107
c1ccc(-c2cn3c4c(sc3n2)CCCC4)cc1	none
CC(=O)N(Cc1ccc(F)cc1)C1=C(NCCc2ccccc2)C(=O)c2ccccc2C1=O	none
O=C(Nc1ccc(N2CCCCC2)c(Cl)c1)c1ccc2c(c1)OCCO2	aSyn UTR act -132
O=C(Nc1ccc(-c2nc3ccccc3s2)c(O)c1)C1=COCCO1	aSyn UTR act -79.8
Cc1[nH]c2ccccc2c1N=Nc1ccccc1F	aSyn UTR act -122
CCc1nc(SCc2ccc(OC)cc2)n[nH]1	aSyn UTR act -82
CC(=O)Nc1nc(C)c(-c2csc(Nc3cccc([N+](=O)[O-])c3)n2)s1	none
O=C(CSc1ccccn1)c1ccc(F)cc1	aSyn UTR act -130
CC(=O)n1cc(N(C(=O)CCl)c2ccc(C)cc2)c2ccccc21	none
O=C(Nc1ccc(O)c(-c2nc3ccccc3s2)c1)C1=COCCO1	aSyn UTR act -77.7
Cc1ccc(NC(=O)/C(C#N)=C/c2cccs2)c(C)c1	aSyn UTR act -168.8
O=[N+]([O-])c1cccc(/C=C/c2ccncc2)c1	aSyn UTR act -65
Cc1c2ccccc2nc2c(F)c(N(C)C)c(F)c(F)c12	aSyn UTR act -78
COc1ccc(/C(O)=C/c2nc3ccccc3n(-c3ccccc3)c2=O)cc1	aSyn UTR act -84
O=C(CSc1n[nH]c(-c2ccccc2)n1)c1ccccc1	aSyn UTR act -84
COc1ccc(Cc2nc(C(=O)Nc3ccccc3)cs2)cc1	aSyn UTR act -73
Fc1ccc(-n2ncc3c(SCc4cccnc4)ncnc32)cc1	aSyn UTR act -137.5
CCc1cc2cc(C(=O)Nc3ccc(C)cc3)sc2s1	aSyn UTR act -90
Cc1ccc(C(=O)Cn2nnc3ccccc32)cc1C	aSyn UTR act -90
CC(C)(C)c1ccc(-c2nnc(N)o2)cc1	aSyn UTR act -154
Cc1ccc2c(CN3CCC(C)CC3)cc(=O)oc2c1	aSyn UTR act -150
Fc1cccc(NCCc2c[nH]c3ccccc23)n1	aSyn UTR act -101
COc1cc(/C=C(/C(=O)c2cccs2)c2nc3ccccc3[nH]2)ccc1O	aSyn UTR act -86
O=C(NNC(=S)Nc1cccc(Cl)c1)c1ccccc1OC(F)F	aSyn UTR act -83
C/C(=N/N=C/c1ccc(N(C)C)cc1)c1ccccc1	aSyn UTR act -160
Cc1cc2c(NCCc3ccccc3)ncnc2s1	aSyn UTR act -64
O=C(Nc1ccc2c(c1)OCCO2)c1cccc(C(=O)Nc2ccc3c(c2)OCCO3)c1	aSyn UTR act -148
O=C(N/N=C/c1ccc([N+](=O)[O-])o1)c1cc2ccccc2o1	none
Clc1cccc(/C=N\Nc2nccs2)c1	aSyn UTR act -168
Nc1cnnc(N/N=C\c2ccccc2)c1Cl	aSyn UTR act -92
C/C(=N\n1nnnc1Nc1ccccc1)c1ccc(N)cc1	aSyn UTR act -124.1
Cc1nc2c(-c3ccc(Cl)cc3)cnn2c2c1CCC2	aSyn UTR act -123
Cc1cccc(-n2ncc3c(N(CCO)CCO)ncnc32)c1	aSyn UTR act -106
NNc1nc2ccc(F)cc2s1	aSyn UTR act -254.0
O=C(Nc1nc2cc3c(cc2s1)OCO3)C1CCCCC1	aSyn UTR act -139.5
Cn1c(-c2ccccc2)cnc1SCc1nc2ccccc2c(=O)[nH]1	aSyn UTR act -62
C(=C\c1ccco1)/c1nc2ccccc2[nH]1	aSyn UTR act -141
Cc1ccc(C)c(S(=O)(=O)N2CCN(Cc3ccc(O)c4ncccc34)CC2)c1	none
O=C(Nc1ccc(Br)cc1Cl)c1ccc2c(=O)n3c(nc2c1)CCC3	aSyn UTR act -190
C/C(=N/NC(=O)c1ccccc1)c1ccc(NC(=O)C(F)(F)F)cc1	aSyn UTR act -69
O=C(Nc1ccc2ccccc2n1)c1ccccc1	aSyn UTR act -73.8
CC1=NN(C(N)=S)C(=O)C1N=Nc1ccc(Cl)cc1 (stereo not drawn)	aSyn UTR act -143
COc1cc(/C=N/Nc2ccccc2[N+](=O)[O-])ccc1OC(=O)c1ccccc1F	aSyn UTR act -99.9
O=C(COc1ccc2ccccc2c1)N1CCCC1	aSyn UTR act -68
COCn1c(-c2ccc(OC)cc2)nc2ccccc21	aSyn UTR act -192
Cc1nc(SCC(=O)Nc2nc3ccccc3s2)c(C#N)c(C)c1C	none
Fc1ccc(-c2csc(N3CCC(c4ccccc4)C3)n2)cc1 (stereo not drawn)	aSyn UTR act -199
Cc1ccc2nc(-c3ccc(NC(=O)COC(=O)c4ccc(=O)[nH]c4)cc3)sc2c1	aSyn UTR act -66.9
CSc1ccc(/C=N/N2CCN(C)CC2)cc1	aSyn UTR act -95
O=[N+]([O-])c1ccc(Cl)c(S(=O)(=O)Nc2cccc(-c3ccc(N4CCOCC4)nn3)c2)c1	aSyn UTR act -107.9
CCOc1ccc2nc(NC(=O)Cc3cccs3)sc2c1	aSyn UTR act -136.9
O=C(NCc1ccccc1)C1CCN(S(=O)(=O)c2cc([N+](=O)[O-])ccc2Cl)CC1	aSyn UTR act -66.7
